Assay outcomes (PubChem)
HSP90 inh = inhibitors of HSP90 luciferase refolding in rabbit reticulocyte lysate. luciferase refolding luminescence, 3 h. inhibition, % at 5.6 µM. 290,000 tested, 0.91% active. AID 1789;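 active means inhibition above the screen-wide mean plus 3 SD, computed separately per campaign, cut at about 16% in these data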;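 further: inhibitors lower the luminescence because luciferase stays unfolded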
SENP6 block = SENP6 protease inhibition | Recombinant SENP6 catalytic domain, aminoluciferin luminescence | inhibition, % at 10 µM | 330,000 tested, 1.8% active | AID 2599;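 active means inhibition above about 50% at the single tested dose, limit read from the data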
SENP8 block-1 = blocks the human protease SENP8; Q96LD8; purified SENP8, Z-RLRGG-aminoluciferin cleavage, luminescence; inhibition, % at 10 µM; 330,000 tested, 1.2% active; in the data active means inhibition above about 50%
SENP8 block-2 = SENP8 (human) protease inhibition | Q96LD8 | recombinant SENP8, Nedd8 substrate fluorescence | inhibition, % at 20 µM | 360,000 tested, 0.64% active; in the data active means inhibition mostly above about 40%, no sharp cut-off; inactive means mostly below about 27%
LGR2 antag = Drosophila LGR2 receptor signaling inhibition. HEK293 LGR2, CRE-luciferase, bursicon-stimulated, 4 h. inhibition, % at 9.99 µM. AID 720647. 380,000 tested, 0.35% active;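 active means drop in luminescence signal, shown as inhibition above about 50% in the replicate tests, limit read from the data, passing the limit was not always enough; inconclusive means probably only some replicates passing the limit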;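 further: agonist challenge used bursicon conditioned medium at about half maximal strength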
SENP7 inh = SENP7 protease inhibition | inhibition, % at 5 µM | 330,000 tested, 1.5% active | recombinant SENP7, Z-RLRGG-aminoluciferin luminescence, 40 min | Q9BQF6;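 active means inhibition above about 50% at the single test dose, limit read from the data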
Target sequence (Q9BQF6 706-1050 limits assumed): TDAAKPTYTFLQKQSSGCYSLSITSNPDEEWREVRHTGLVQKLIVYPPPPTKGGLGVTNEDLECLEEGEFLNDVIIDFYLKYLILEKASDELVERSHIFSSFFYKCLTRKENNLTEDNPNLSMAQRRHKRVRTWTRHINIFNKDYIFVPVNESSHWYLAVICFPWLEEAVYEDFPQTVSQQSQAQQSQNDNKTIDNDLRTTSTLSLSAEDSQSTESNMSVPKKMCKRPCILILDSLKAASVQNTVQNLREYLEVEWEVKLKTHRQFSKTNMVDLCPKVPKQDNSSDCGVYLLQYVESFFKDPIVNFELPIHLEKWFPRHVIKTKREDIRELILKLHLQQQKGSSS
SENP8 conf = human SENP8 inhibition, confirmed; shares compounds with SENP7 inh; Recombinant SENP8, Z-RLRGG-aminoluciferin luminescence, 60 min; inhibition, % at 12.5 µM; 6,200 tested, 40% active; AID 488912;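 active means mean inhibition across replicates above about 50%, limit read from the data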
SENP6 conf = human SENP6 inhibition, confirmed; shares compounds with SENP7 inh; recombinant SENP6, Z-RLRGG-aminoluciferin luminescence; inhibition, % at 12.5 µM; 6,200 tested, 58% active
SENP7 conf = confirmation of human SENP7 protease inhibitors. 6,200 tested, 69% active. recombinant SENP7, Z-RLRGG-aminoluciferin luminescence, 40 min. shares compounds with SENP7 inh. inhibition, % at 12.5 µM
Casp3 select = caspase-3 inhibition (SENP selectivity assay). shares compounds with SENP7 inh. purified caspase-3, Z-DEVD-aminoluciferin luminescence, 60 min. inhibition, % at 12.5 µM. 6,200 tested, 60% active;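 active means mean inhibition above about 50%, limit read from the data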
SENP luc ctr = interferes with luciferase luminescence in SENP counter-screen; inhibition, % at 12.5 µM; shares compounds with SENP7 inh; 6,200 tested, 39% active; AID 488919; Pre-incubated SENP8/Z-RLRGG-aminoluciferin, luciferase luminescence interference;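 active means mean inhibition above about 50% when retested at one dose, limit read from the data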
A number is an active result; n = inactive; u = inconclusive; x = not tested or not shown. Compounds with a hit are over-represented: about 2.3% of the library has one in this group of screens.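 How the source made its calls, unless noted: active means mean inhibition above about 50% in the one-dose retest (limit read from the data); inactive means the rest.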

SMILES	HSP90 inh	SENP6 block	SENP8 block-1	SENP8 block-2	LGR2 antag	SENP7 inh	SENP8 conf	SENP6 conf	SENP7 conf	Casp3 select	SENP luc ctr
Cc1ccc(NC(=O)CNC(=O)c2ccc3c(c2)OCO3)nc1	n	n	n	n	n	n	x	x	x	x	x
C/C(=N\NC(=O)c1cc(Br)ccc1O)c1cccs1	n	63	n	n	n	n	n	n	n	n	n
CCN(CC)S(=O)(=O)c1ccc(N=Nc2c(N)[nH]c(=O)[nH]c2=O)cc1	n	51.6	n	43.3	n	n	n	n	n	n	n
CCCCc1ccc(-c2ccc(C)cc2O)nc1	n	n	53	n	x	72	n	n	n	n	n
O=C(Nc1ccc2c(c1)OCO2)N[C@H]1CC[C@@H](CCNC(=O)C2CCCCC2)O[C@@H]1CO	x	x	x	x	n	x	x	x	x	x	x
c1ccc2[nH]c(SCc3ccc(-c4nnco4)cc3)nc2c1	n	72	n	n	x	71	64	61	88	81	75
Cc1ccccc1N=C1Nc2ccccc2CS1	n	86	74	n	x	80	n	79	95	79	n
Cc1ccccc1NC(=O)Nc1nc2ccc(S(C)(=O)=O)cc2s1	n	n	n	n	n	50.8	n	n	n	n	n
CCOC(=O)c1sc(NC(=O)c2cccs2)cc1C	n	83	66	n	x	91	n	75	98	81	n
Nc1c(-c2ccccc2)cnn1-c1cccc(C(F)(F)F)c1	n	n	n	n	x	n	x	x	x	x	x
CCCn1c(/C=C/c2ccccc2)nc2ccccc21	n	72	62	n	n	70	86	84	95	75	81
C[C@H](CO)N1C[C@H](C)[C@H](CN(C)S(=O)(=O)c2cccs2)Oc2ccc(NC(=O)CCN3CCOCC3)cc2C1=O	x	x	x	x	n	x	x	x	x	x	x
C[C@@H]1CCCCO[C@@H](CN(C)Cc2ccc(Cl)c(Cl)c2)[C@H](C)CN([C@@H](C)CO)C(=O)c2cc(NC(=O)Nc3ccc(F)cc3)ccc2O1	x	x	x	x	n	x	x	x	x	x	x
O=c1c2ccccc2nc(-c2ccco2)n1Cc1ccccc1	n	77	63	n	n	69	79	76	89	78	77
Cc1cccc(C(=O)Nc2scc(-c3ccc(Br)cc3)c2C(=O)O)c1	x	n	72	n	x	n	n	54	n	n	n
CCS(=O)(=O)Nc1ccc2c(c1)C(=O)N(C)[C@H]1CC[C@H](CC(=O)OC)O[C@H]1CO2	x	x	x	x	n	x	x	x	x	x	x
C[C@@H]1CN([C@@H](C)CO)C(=O)c2cccc(NC(=O)Nc3ccc4c(c3)OCO4)c2O[C@H]1CN(C)CC1CC1	x	x	x	x	n	x	x	x	x	x	x
COc1ccc(/C=C2\SC(=S)N(CCCC(=O)N3CCOCC3)C2=O)cc1	n	82	69	n	n	72	83	76	91	63	60
COc1ccc2oc(C(=O)Nc3nc4ccc(S(C)(=O)=O)cc4s3)c(C)c2c1	x	n	n	n	n	n	x	x	x	x	x
CO[C@@H]1CN(C)C(=O)c2ccc(NC(=O)Nc3ccccc3F)cc2OC[C@@H](C)N(C(C)=O)C[C@H]1C	x	x	x	x	n	x	x	x	x	x	x
COc1cccc(C(=O)Nc2nnc(-c3ccccc3)s2)c1OC	n	79	57	n	n	55	n	n	64	61	n
Nc1[nH]nc2c1NN(c1ccc(Cl)cc1Cl)N2	n	65	n	n	n	n	n	n	n	n	n
Fc1ccc2nc(N3CCCC3)sc2c1	n	n	n	n	n	56	n	n	85	69	n
C[C@H](CO)N1C[C@H](C)[C@@H](CN(C)CC2CCCC2)Oc2cc(C#CCN(C)C)ccc2S1(=O)=O	x	x	x	x	n	x	x	x	x	x	x
